# HPGD block = HPGD (human) dehydrogenase inhibition | AID 894 | P15428 | Potency, µM, for the others: at the highest dose activity change, negative = inhibition, hits mostly inhibitors | purified HPGD, NADH fluorescence kinetic, PGE2 substrate | 4.3% of 150,000 active; further: potency means the concentration at half of the fitted maximal effect
#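 20 nM HPGD preincubated 15 min at room temperature with compound in 50 mM Tris-HCl pH 8, 0.01% Tween 20. Started with 1 mM NAD+ and 30 uM prostaglandin E2; NADH fluorescence (360/450 nm) read 5 times over 30-s intervals, last minus first.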
# PNC assembly inh = perinucleolar compartment assembly inhibition | PC3M PTB-GFP, PNC prevalence imaging, 16 h; hits give low values | activity change (PNC), negative = inhibition, % at 10 µM | 3.1% of 140,000 active | AID 2417;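 active means readout at or below -70, meaning at least 70% loss of cells showing the perinucleolar compartment, a nuclear body marking cancer cells; inconclusive means readout between -30 and a set limit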;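 further: plate controls were DMSO wells for no effect and camptothecin positive control wells for full effect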
#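 Compounds are pinned in duplicate onto adhered PC3M cells stably expressing GFP-tagged PTB and incubated 16 h at 37 C. Cells are then fixed, nuclei stained with Hoechst, and PNC-positive cells counted.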
# ALDH1A1 inh = inhibitors of human aldehyde dehydrogenase 1A1; P00352; Purified ALDH1A1, NADH fluorescence, propionaldehyde substrate; Potency, µM (highest dose often 75.3 µM), for the others: at the top dose activity, negative = inhibition, hits mostly inhibitors; 7.3% of 220,000 active;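 further: potency means the concentration at half of the fitted maximal effect; plate controls were no enzyme wells and a reference inhibitor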
# Target sequence (P00352 whole entry, looked up): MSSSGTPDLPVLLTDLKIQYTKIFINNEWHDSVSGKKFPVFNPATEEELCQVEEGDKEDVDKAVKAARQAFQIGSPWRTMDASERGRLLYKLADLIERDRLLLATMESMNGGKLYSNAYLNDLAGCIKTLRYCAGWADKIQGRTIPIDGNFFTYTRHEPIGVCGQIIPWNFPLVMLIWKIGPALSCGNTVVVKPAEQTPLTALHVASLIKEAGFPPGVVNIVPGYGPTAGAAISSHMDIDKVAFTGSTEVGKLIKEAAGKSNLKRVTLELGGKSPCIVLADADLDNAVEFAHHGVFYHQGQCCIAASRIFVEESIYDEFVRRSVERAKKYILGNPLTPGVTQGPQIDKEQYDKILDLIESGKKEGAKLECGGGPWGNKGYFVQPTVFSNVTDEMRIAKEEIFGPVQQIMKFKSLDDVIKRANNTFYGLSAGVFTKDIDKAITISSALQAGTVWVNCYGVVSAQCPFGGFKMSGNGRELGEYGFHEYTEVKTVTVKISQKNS
# Starred values were filed as active, the others as inactive; ? = inconclusive; . = no result given; [ ] = dose if it differs, or a comment. An excerpt weighted towards active compounds, which were near 11% of everything screened. Unless noted, the call rests on the fitted dose curve; in most records, active means well fitted inhibition curve with a large enough effect (not every such curve was filed as active); inconclusive means small, poorly fitted or top-dose-only effect, or another doubt; inactive means no such curve, though single readings can be large or run the other way. Unless noted, on the % scale 0 is the no-effect control and ±100 the full control effect.
SMILES,HPGD block,PNC assembly inh,ALDH1A1 inh
CCn1c(SCC(=O)N/N=C(\C)c2ccco2)nnc1-c1ccccc1,.,.,11µM*
CN(C)Cc1ccc(O)c(CN(C)C)n1,-5%,.,-4%[13.5 µM]
Cc1ccc(S(=O)(=O)c2c(COC(=O)c3ccc(Cl)cc3)c(-c3ccccc3)nn2C)cc1,-3%,24,?
CC1CCC(C(=O)O)NC1c1ccc(-c2ccco2)cc1 (stereo unspecified),.,.,2%[13.5 µM]
CCOC(=O)C1Cn2c(nc3c(c2=O)C(C)(C)Cc2ccccc2-3)S1 (stereo unspecified),?,-22,?
FC(F)(F)c1ccc(Cl)c(NC(=S)NC2CC2)c1,1%,8,20%
N#Cc1c(-c2ccccc2F)cc(C2CC2)nc1SCC(=O)c1cccs1,-15%,6,?
CCOC(=O)c1ccc(NC(=O)COC)cc1,-13%,-89*,-2%
c1ccc(-n2nnnc2SCc2ccccn2)cc1,-7%,25,?
O=C(c1ccccc1F)N1CCN(Cc2cccc(Cl)c2)CC1,-1%,-8,?
N#Cc1ccc(N2C(=O)[C@@H]3C(C(=O)C(c4ccccc4)c4ccccc4)=NN[C@@H]3C2=O)cc1,0%,25,?
Cc1ccc(S(=O)(=O)N/N=C/c2cc([N+](=O)[O-])ccc2O)cc1[N+](=O)[O-],.,.,13µM*
Cc1ccc2[nH]c(=O)c(CN(CC3CCCO3)C(=S)Nc3ccccc3)cc2c1 (stereo unspecified),-20%,26,14µM*
COc1ccc(C(=O)COC(=O)CCc2nc3ccccc3[nH]c2=O)cc1Br,.,.,6%
Cc1ccc(CNc2ccc(O)cc2)cc1,?,-21,10µM*
CCOP(=O)(O)c1ccccc1OCCOCCOc1ccccc1P(=O)(O)OCC,2%,?,4µM*
Cc1c(/C=N/NC(=O)c2cc(=O)[nH]c(=O)[nH]2)c2ccccn2c1C(=O)c1ccccc1,-20%,-11,?
COCCCNC(=O)Cn1cnc2sc(C)c(S(=O)(=O)N3CCN(c4ncccn4)CC3)c2c1=O,.,.,10%
CC(C)C[C@@H](CC(=O)N[C@@H](CCC(=O)O)CC(=O)O)NC(=O)[C@@H]1CNCC[C@H]1NC(=O)C[C@H](CCCN)NC(=O)C[C@H](Cc1c[nH]c2ccccc12)NC(=O)[C@@H]1CNCC[C@H]1N,-9%,.,?
COc1cc(SC)ccc1C(=O)N1CCN(c2ccccc2)CC1,.,.,-5%
Cc1ccccc1NC(=O)COc1ccc2c(c1)OC(C)(C)CC2=O,.,.,14µM*
Cc1cc(Br)c2[nH]c3c(c2c1)CCCC3=O,-22%,7,?
Cc1ccc(/C=N/n2c(-c3ccco3)n[nH]c2=S)s1,13µM*,-113*,11µM*
OC1CCN(c2c3c(nc4cc(-c5ccc(Cl)cc5)nn24)CCC3)CC1,-9%,-25,-1%
CN1CCC(NC(=S)Nc2cccc([N+](=O)[O-])c2)CC1,.,.,-3%
SMILES,HPGD block,PNC assembly inh,ALDH1A1 inh
Cc1nc(SC2CC(=O)N(c3ccccc3)C2=O)n[nH]1 (stereo unspecified),.,.,0.35µM*
Cn1nc(C(F)(F)F)c(C#N)c1N1CCN(c2cccc(C(F)(F)F)c2)CC1,-9%,10,14%
O=c1[nH]c2ccc(Cl)cc2c(O)c1-c1ccccc1,-9%,?,6%
c1ccc(-c2nn3c(Cn4nnc5ccccc54)nnc3s2)nc1,7.1µM*,?,3.2µM*
C[C@@H]1C[C@H](OC(=O)[C@@H](O)c2ccccc2)CC(C)(C)N1C,-8%,.,5%[20.9 µM]
O=C1CC(=O)N(Cc2ccco2)C(=O)N1,-2%,11,-7%
Clc1cc2c(c(Cn3cnc4ccccc43)c1)OCOC2,-9%,-100*,-1%
CCC12CN(C(=O)c3ccc(OC)cc3)CC(CC)(CN(C(=O)c3ccc(OC)cc3)C1)C2=O,-6%,11,1%
COC(=O)c1cccc(N2C(=O)c3ccccc3S2(=O)=O)c1,25µM*,-8,-37%
CC1(C)Oc2ccc(C(=O)NN)cc2NC1=O,.,.,1.6µM*
CSc1nnc(-c2cc[n+](C)cc2)n1CCO,-5%,-22,9%
Cc1cc(C)nc(Sc2c(C)nn(-c3ccccc3)c2C)n1,-14%,-5,11%
CC(NS(=O)(=O)c1ccccc1)C(=O)NCc1ccco1 (stereo unspecified),?,?,24µM*
Cc1ccc(C(=O)CN2C(=O)C(=O)N(Cc3ccccc3)C2=O)cc1,.,.,-6%
C/C=N\NC(=O)COc1cc(C)ccc1C,.,.,0%
COC(=O)[C@@]1(Cc2ccc(F)cc2)[C@H]2c3cc(C(=O)N(C)C)n(Cc4cccc5ccccc45)c3C[C@H]2CN1C(=O)c1ccccc1,-12%,.,-3%
CCOC(=O)CNC(=O)CSc1ncnc2c1nnn2-c1ccc(F)cc1,-14%,-100*,9%
CCN(C(=O)[C@@H]1CCCN1C(=O)c1cccs1)c1nc2cc(Cl)ccc2s1,-8%,89,-6%
CCSc1cnc(-c2ccccc2)n1CC,-14%,12,-3%
Cc1ccc(-c2nc(CS(=O)CC(=O)NCCC(C)C)c(C)o2)cc1 (stereo unspecified),-13%,?,5%
COc1ccc(N2CCN(C(=O)CCc3c[nH]c4ccccc34)CC2)cc1,.,.,17%
O=C(/C=C/c1c(Cl)cccc1Cl)n1cccn1,-17%,-95*,-7%
Nc1cc(C(=O)N2CCCC2)cc(C(=O)N2CCCC2)c1,-13%,?,-5%
O=C(CSCC(=O)NC1CCCC1)Nc1ccccc1,?,-20,6%
COc1cc(OC)c(NC(=S)Nc2cccc(C)c2)cc1Cl,16µM*,-24,?
SMILES,HPGD block,PNC assembly inh,ALDH1A1 inh
O=C1CCn2nc(-c3ccc(Cl)cc3)cc2N1,-5%,26,-2%
COCCN(C)Cc1cn(-c2ccc(F)cc2F)nc1-c1ccccc1C,.,.,25µM*
CCNc1nc(NC(C)(C)C)nc(N2CCCCC2)n1,.,.,-7%
O=S(=O)(Nc1ccc(Cl)cn1)c1cccc(S(=O)(=O)c2ccccc2)c1,.,.,20µM*
NC(=S)N/N=C\c1c[nH]c2ccccc12,-13%,.,0%[13.5 µM]
Cc1onc(-c2ccccc2)c1C(=O)NC(=S)Nc1sc2c(c1C#N)CCCC2,?,24,0.5µM*
CC1(C)Cc2nc3oc4c(=O)n(CC(=O)Nc5ccccc5)cnc4c3cc2CO1,-9%,28,?
Cc1ccccc1-n1c(=O)cc(N2CCc3ccccc3C2)[nH]c1=O,-12%,?,?
NCCCNCCCCNCCCN,-7%,.,0%
CCCSc1nc(N)nc(-c2cccs2)c1C#N,?,18,?
Cc1c(C)[n+](=O)c2c(n1[O-])CCC2,-4%,-28,18%
CCC(=O)CCC(=O)c1ccc2ccccc2c1,-26%,?,?

# Source: PubChem (National Center for Advancing Translational Sciences (NCATS))
